From PubChem BioAssay AID602124 (The Scripps Research Institute Molecular Screening Center, 2011)
The campaign covered roughly 1,300 compounds. About 630 (48%) were called active. Rule as the data show it: active = inhibition above about 6.5%; inactive = the rest. So high a share suggests a set chosen from earlier hits. This excerpt belongs to a sample that is enriched for actives.

The compounds below were run against Tyrosine-protein kinase ABL1 (Homo sapiens) + Ras and Rab interactor 1 (Homo sapiens) (UniProt P00519+Q13671) (assay: disruptors of human Abl and Rin1 association – biochemical, TR-FRET, confirmation (AID 602124)). Details: TR-FRET Rin1-Abl binding, purified proteins; at 7.35 µM; active compounds read high.
Tyrosine-protein kinase ABL1 (Homo sapiens) + Ras and Rab interactor 1 (Homo sapiens), sequence (P00519 whole entry, looked up): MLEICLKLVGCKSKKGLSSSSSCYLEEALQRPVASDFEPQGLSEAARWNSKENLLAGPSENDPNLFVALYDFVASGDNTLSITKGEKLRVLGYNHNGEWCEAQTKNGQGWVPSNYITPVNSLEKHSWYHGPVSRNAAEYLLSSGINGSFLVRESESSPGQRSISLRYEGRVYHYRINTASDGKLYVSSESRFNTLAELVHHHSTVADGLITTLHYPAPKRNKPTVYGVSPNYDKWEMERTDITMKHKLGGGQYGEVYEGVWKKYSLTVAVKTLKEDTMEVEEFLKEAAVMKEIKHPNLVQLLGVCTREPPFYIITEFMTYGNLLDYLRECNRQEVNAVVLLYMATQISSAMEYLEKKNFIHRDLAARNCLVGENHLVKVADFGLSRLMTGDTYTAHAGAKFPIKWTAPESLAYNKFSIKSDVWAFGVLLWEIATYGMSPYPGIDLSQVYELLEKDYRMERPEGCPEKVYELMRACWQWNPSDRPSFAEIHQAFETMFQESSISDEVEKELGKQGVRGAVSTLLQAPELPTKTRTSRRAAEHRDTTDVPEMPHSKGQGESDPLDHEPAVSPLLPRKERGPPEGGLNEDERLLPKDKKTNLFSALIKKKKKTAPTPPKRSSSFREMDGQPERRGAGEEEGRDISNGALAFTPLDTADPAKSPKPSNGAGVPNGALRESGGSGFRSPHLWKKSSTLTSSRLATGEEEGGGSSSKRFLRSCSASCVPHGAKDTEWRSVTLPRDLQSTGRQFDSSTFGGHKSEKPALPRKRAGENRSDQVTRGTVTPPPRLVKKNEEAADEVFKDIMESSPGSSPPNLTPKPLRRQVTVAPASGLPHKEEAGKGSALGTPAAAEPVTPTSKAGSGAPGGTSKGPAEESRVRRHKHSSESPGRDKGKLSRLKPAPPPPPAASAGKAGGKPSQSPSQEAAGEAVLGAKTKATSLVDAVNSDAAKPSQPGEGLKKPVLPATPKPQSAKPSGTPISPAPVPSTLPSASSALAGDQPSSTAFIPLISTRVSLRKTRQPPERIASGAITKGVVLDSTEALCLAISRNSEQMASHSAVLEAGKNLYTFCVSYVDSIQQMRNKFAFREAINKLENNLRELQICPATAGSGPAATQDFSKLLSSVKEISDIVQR
Tyrosine-protein kinase ABL1 (Homo sapiens) + Ras and Rab interactor 1 (Homo sapiens), sequence (Q13671 whole entry, looked up): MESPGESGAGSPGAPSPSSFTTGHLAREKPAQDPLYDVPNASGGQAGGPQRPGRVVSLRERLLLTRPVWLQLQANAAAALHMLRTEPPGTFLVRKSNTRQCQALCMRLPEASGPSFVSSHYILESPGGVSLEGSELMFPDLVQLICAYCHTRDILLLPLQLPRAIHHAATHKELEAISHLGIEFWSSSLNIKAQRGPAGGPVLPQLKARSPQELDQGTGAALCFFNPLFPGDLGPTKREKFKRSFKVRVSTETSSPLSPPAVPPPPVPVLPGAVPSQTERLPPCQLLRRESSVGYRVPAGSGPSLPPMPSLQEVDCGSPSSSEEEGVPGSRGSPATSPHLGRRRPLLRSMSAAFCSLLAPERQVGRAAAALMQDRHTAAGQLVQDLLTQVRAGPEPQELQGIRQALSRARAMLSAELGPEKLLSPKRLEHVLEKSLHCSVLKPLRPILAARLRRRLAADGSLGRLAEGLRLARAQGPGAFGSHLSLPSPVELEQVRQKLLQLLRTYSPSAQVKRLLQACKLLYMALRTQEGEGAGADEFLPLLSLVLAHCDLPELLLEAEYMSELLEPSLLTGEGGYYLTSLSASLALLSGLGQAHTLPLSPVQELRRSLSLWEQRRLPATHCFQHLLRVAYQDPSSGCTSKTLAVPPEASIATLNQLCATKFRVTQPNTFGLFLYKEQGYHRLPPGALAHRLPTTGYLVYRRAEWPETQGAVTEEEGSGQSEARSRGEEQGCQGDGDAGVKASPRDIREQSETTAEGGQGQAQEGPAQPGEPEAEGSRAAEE

Row | Structure (SMILES) | inhibition
1 | CSCCC(c1nnnn1C(C)(C)C)N1CCC(n2c(=O)[nH]c3ccccc32)CC1 (stereo unspecified) | 16.5% (active)
